Among the data in PubChem BioAssay (Tox21) are Potency values, retold here.

Experiment [1] in a line: qHTS assay to identify small molecule antagonists of the thyroid receptor (TR) signaling pathway - cell viability counter screen (AID 743064). Also: nearly all actives have a fitted effect of over 50% in size. Also: potency is read from the fitted curve at half-maximal effect. In a few lines:
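GH3.TRE-Luc rat pituitary cells carrying a TRE-luciferase reporter were treated with compound plus 1 nM T3 (final) for 23.5 h at 37 °C. Viability was then read in the same wells by CellTiter-Fluor fluorescence after a further 30 min.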

The nature of experiment [2]: qHTS assay to identify small molecule antagonists of the thyroid receptor (TR) signaling pathway (AID 743065). Also: nearly all actives have a fitted effect of over 55% in size. Also: potency is read from the fitted curve at half-maximal effect. In a few lines:
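GH3.TRE-Luc rat pituitary cells carrying two TR response elements driving luciferase were plated for 4 h, given compound plus 1 nM T3 (final), and incubated 23.5 h at 37 C. ONE-Glo luminescence measured reporter inhibition; CellTiter-Fluor fluorescence tracked cytotoxicity.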
On the technique in general: qHTS replaces the single test concentration by a dilution series.

Experiment [3] deals with thyroid hormone receptor (rat, GH3 cells). Kind of experiment: qHTS assay to identify small molecule agonists of the thyroid receptor (TR) signaling pathway (AID 743066; calls by dose curve).
Experiment [4] addresses Estrogen receptor (Homo sapiens) (UniProt P03372). Briefly: qHTS assay to identify small molecule antagonists of the estrogen receptor alpha (ER-alpha) signaling pathway (AID 743069; active = well fitted curve in the direction sought with a large enough effect in the signal ratio in the repeat runs, not every such curve was filed as active; inconclusive = weak or mixed curves, or effect the other way; inactive = no such curve, though single readings can be large or run the other way; the % refers to the signal ratio). The method in brief: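 A 17beta-estradiol challenge was applied right after compound transfer to ER-alpha-UAS-bla HEK293 cells previously kept in charcoal-stripped serum. Plates stood 18 hr at 37C and 5% CO2; fluorescence was read following 2 hr FRET substrate loading at room temperature.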

The nature of experiment [5]: qHTS assay to identify small molecule antagonists of the estrogen receptor alpha (ER-alpha) signaling pathway - cell viability counter screen (AID 743074; calls by dose curve;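 also: HEK293 cells carrying ER-alpha-UAS-bla reporter stimulated with 17beta-estradiol; nearly all actives have a fitted effect of over 45% in size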).
In experiment [6] the target is Estrogen receptor (Homo sapiens) (UniProt P03372). Kind of experiment: qHTS assay to identify small molecule agonists of the estrogen receptor alpha (ER-alpha) signaling pathway (AID 743075; calls by dose curve;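 also: HEK293 GripTite cells with ER-alpha and UAS-driven beta-lactamase reporter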; also: potency is read from the fitted curve at half-maximal effect).
The target is the same in experiment [7]. Kind of experiment: qHTS assay to identify small molecule agonists of the estrogen receptor alpha (ER-alpha) signaling pathway using the BG1 cell line (AID 743079). Also: nearly all actives have a fitted effect of over 20% in size. Also: potency is read from the fitted curve at half-maximal effect. To be noted: BG1Luc4E2 cells, ERE-luciferase agonist, 22 h; activation: at 70.3 µM (top of the series).
A short description of experiment [8]: qHTS assay to identify small molecule antagonists of the estrogen receptor alpha (ER-alpha) signaling pathway using the BG1 cell line (AID 743080; calls by dose curve;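 also: BG1 cells stimulated with 17beta-estradiol alongside compound; nearly all actives have a fitted effect of over 25% in size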). The method in brief: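 Seeding, 24 h rest, compound transfer from DMSO, 17beta-estradiol addition, 21.5 h incubation, CellTiter-Fluor (30 min, 37 C), then ONE-Glo (30 min, room temperature): this sequence was run on BG1-Luc-4E2 reporter cells.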

Experiment [9] is described as follows: qHTS assay to identify small molecule antagonists of the estrogen receptor alpha (ER-alpha) signaling pathway using the BG1 cell line - cell viability counter screen (AID 743081).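 Also: compound given together with 17beta-estradiol as the ER stimulus; nearly all actives have a fitted effect of over 45% in size.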 Also: potency is read from the fitted curve at half-maximal effect.
Another experiment has as its target Aromatase (Homo sapiens) (UniProt P11511). Briefly: qHTS assay to identify aromatase inhibitors (AID 743083). Also: nearly all actives have a fitted effect of over 55% in size.

Several values for one entry are separate records, joined by “and”; a condition that tells them apart may be missing. Identical values can stand only once. Activity calls are given as the source filed them. Unless noted, calls follow the shape of the dose curve; as a rule, active = well fitted curve in the direction sought with a large enough effect in the repeat runs; inconclusive = weak or mixed curves; inactive = no such curve, though single readings can be large; an effect the other way counts as inactive or inconclusive.

Aromatase (Homo sapiens), sequence (P11511 whole entry, looked up): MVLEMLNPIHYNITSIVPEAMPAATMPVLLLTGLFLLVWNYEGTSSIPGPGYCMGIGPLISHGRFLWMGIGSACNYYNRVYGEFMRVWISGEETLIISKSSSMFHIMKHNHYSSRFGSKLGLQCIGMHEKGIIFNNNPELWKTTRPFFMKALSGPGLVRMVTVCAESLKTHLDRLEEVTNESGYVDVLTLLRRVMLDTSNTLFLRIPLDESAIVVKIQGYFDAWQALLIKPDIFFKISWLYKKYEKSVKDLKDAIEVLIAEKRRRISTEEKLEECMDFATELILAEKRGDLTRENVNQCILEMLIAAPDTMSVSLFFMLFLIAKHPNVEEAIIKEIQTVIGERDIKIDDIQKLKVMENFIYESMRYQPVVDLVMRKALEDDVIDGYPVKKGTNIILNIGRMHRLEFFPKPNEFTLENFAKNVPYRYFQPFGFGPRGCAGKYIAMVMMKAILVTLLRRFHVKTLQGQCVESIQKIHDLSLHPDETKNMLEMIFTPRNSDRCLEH
Estrogen receptor (Homo sapiens), sequence (P03372 whole entry, looked up): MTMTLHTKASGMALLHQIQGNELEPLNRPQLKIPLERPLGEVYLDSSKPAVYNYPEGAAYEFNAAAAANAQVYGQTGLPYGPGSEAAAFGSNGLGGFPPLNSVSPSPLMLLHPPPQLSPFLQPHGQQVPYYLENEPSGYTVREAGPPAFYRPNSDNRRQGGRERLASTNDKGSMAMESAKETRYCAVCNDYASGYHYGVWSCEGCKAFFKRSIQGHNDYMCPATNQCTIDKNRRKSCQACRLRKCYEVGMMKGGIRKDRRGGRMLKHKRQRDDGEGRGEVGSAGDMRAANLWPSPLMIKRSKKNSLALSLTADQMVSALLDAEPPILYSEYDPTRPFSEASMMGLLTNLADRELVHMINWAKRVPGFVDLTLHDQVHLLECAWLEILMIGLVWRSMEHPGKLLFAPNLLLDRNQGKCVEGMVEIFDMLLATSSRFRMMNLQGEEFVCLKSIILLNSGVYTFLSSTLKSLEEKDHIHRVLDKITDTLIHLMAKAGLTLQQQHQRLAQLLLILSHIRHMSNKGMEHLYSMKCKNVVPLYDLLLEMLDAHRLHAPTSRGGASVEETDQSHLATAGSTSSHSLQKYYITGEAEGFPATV

Turning to `NS(=O)(=O)c1cc2c(cc1Cl)NC(Cc1ccccc1)NS2(=O)=O` (centres undefined), the Potency entry in experiment [1], in experiment [2], in experiment [3], in experiment [4], in experiment [5] and in experiment [6] was “inactive” each time. For the same compound, the Potency result (in experiment [7]; in experiment [8]; in experiment [9]; with Aromatase (Homo sapiens)) was “inactive” each time.

For `CCC(Oc1ccccc1)C(=O)N[C@@H]1C(=O)N2[C@@H]1SC(C)(C)[C@@H]2C(=O)O` (some centres undefined), the Potency entry in experiment [1], in experiment [2], in experiment [3], in experiment [4], in [5] and in [6] was “inactive” in each case. Further, the Potency result (in experiment [7]; in experiment [8]; in experiment [9]; with Aromatase (Homo sapiens)) was “inactive” each time.

As for `O=C(O)c1ccc(NC(=O)[C@H](Cc2ccc(O)cc2)NC(=O)c2ccccc2)cc1`, the Potency entry in [1], in experiment [2], in experiment [3], in experiment [4], in experiment [5] and in [6] was “inactive” throughout. For the same compound, the Potency entry (in experiment [7]; in experiment [8]; in experiment [9]; in the experiment with Aromatase (Homo sapiens)) was “inactive” each time.

In the case of `O=C(O)CC/C=C\CC[C@@H]1[C@@H](N2CCCCC2)[C@@H](O)C[C@@H]1OCc1ccc(-c2ccccc2)cc1`, the Potency result in experiment [1], in [2], in experiment [3], in [4], in [5] and in experiment [6] was “inactive” throughout. For the same compound, the Potency entry (in experiment [7]; in experiment [8]; in [9]; with Aromatase (Homo sapiens)) was “inactive” each time.

As for `C=CCN1CCCC1CNC(=O)c1cc(S(N)(=O)=O)cc(OC)c1OC` (centres undefined), the Potency entry in experiment [1], in experiment [2], in experiment [3], in [4], in experiment [5] and in experiment [6] was “inactive” throughout. Also, the Potency result (in experiment [7]; in experiment [8]; in experiment [9]; with Aromatase (Homo sapiens)) was “inactive” throughout.

`CCCc1ccc(C(=O)O)cc1`: the Potency result in experiment [1], in [2], in experiment [3], in [4], in experiment [5] and in [6] was “inactive” throughout. Moreover, the Potency result (in experiment [7]; in experiment [8]; in [9]; in the experiment with Aromatase (Homo sapiens)) was “inactive” throughout.

With `C[C@H](CSC(=O)c1ccccc1)C(=O)N1C[C@@H](Sc2ccccc2)C[C@H]1C(=O)O`, the Potency entry in [1], in experiment [2], in [3], in experiment [4], in experiment [5] and in experiment [6] was “inactive” throughout. The Potency entry (in experiment [7]; in experiment [8]; in experiment [9]; in the experiment with Aromatase (Homo sapiens)) was “inactive” in each case.

Regarding `CN1[C@@H]2CC[C@H]1CC(OC(c1ccccc1)c1ccccc1)C2` (some centres undefined), the Potency was 16.8 µM (active) and 26.6 µM (active) in [1]; 13.3 µM (active) and 23.7 µM (active) and 11.9 µM (active) in experiment [2]. For the same compound, the Potency entry in experiment [3], in [4], in experiment [5], in [6], in experiment [7] and in experiment [8] was “inactive” throughout. In addition, the Potency result (in [9]; with Aromatase (Homo sapiens)) was “inactive” each time.

`OC[C@H]1O[C@@H](n2cnc3c2NC=NC[C@H]3O)C[C@@H]1O`: the Potency entry in experiment [1], in experiment [2], in [3], in experiment [4], in experiment [5] and in [6] was “inactive” each time. The Potency result (in [7]; in [9]; with Aromatase (Homo sapiens)) was “inactive” in each case.

For the compound `CC(C)c1nc(N(C)S(C)(=O)=O)nc(-c2ccc(F)cc2)c1/C=C/C(O)CC(O)CC(=O)O` (centres undefined), the Potency entry in experiment [1], in [2], in [3], in experiment [4], in experiment [5] and in [6] was “inactive” each time. For the same compound, the Potency entry in experiment [9] is “inactive”. Also, the Potency in experiment [7] is 26.6 µM (active).

Turning to `C[C@H](N)C(=O)N[C@@H](C)P(=O)(O)O`, the Potency entry in experiment [1], in [2], in experiment [3], in experiment [4], in [5] and in experiment [6] was “inactive” throughout. The Potency entry (in experiment [7]; in [8]; in experiment [9]; with Aromatase (Homo sapiens)) was “inactive” each time.

In the case of `COc1cc2c(cc1OC)CC(=O)N(CCCN(C)C[C@H]1Cc3cc(OC)c(OC)cc31)CC2`, the Potency entry in experiment [1], in [2], in experiment [3], in experiment [4], in experiment [5] and in [6] was “inactive” each time. The Potency entry (in [7]; in [8]; in [9]; with Aromatase (Homo sapiens)) was “inactive” in each case.

On to `C=C[C@]1(C)C[C@@H](OC(=O)CSCCN(CC)CC)[C@]2(C)[C@H](C)CC[C@]3(CCC(=O)[C@H]32)[C@@H](C)[C@@H]1O`, for which the Potency in [1] was 10.6 µM (active); in experiment [2], 23.7 µM (active); in experiment [9], 10.6 µM (active). Further, the Potency result in [3], in [4], in experiment [5], in experiment [6], in [7] and in experiment [8] was “inactive” throughout. Moreover, the Potency entry with Aromatase (Homo sapiens) was “inactive”.

As to `Cc1nnc(C(C)C)n1C1C[C@H]2CC[C@@H](C1)N2CC[C@H](NC(=O)C1CCC(F)(F)CC1)c1ccccc1` (some centres undefined), the Potency result in experiment [1], in [2], in experiment [3], in experiment [4], in experiment [5] and in [6] was “inactive” throughout. Further, the Potency entry (in [7]; in [8]; in the experiment with Aromatase (Homo sapiens)) was “inactive” in each case.

In the case of `O=P(O)(O)OC(Cn1cncn1)(Cn1cncn1)c1ccc(F)cc1F`, the Potency entry in experiment [1], in experiment [2], in [3], in experiment [4], in experiment [5] and in experiment [6] was “inactive” each time. Besides, the Potency result (in experiment [7]; in [8]; with Aromatase (Homo sapiens)) was “inactive” each time.

With `CCC(=O)NS(=O)(=O)c1ccc(-c2c(-c3ccccc3)noc2C)cc1`, the Potency result in experiment [1], in experiment [2], in [3], in experiment [4], in experiment [5] and in experiment [6] was “inactive” each time. The Potency result (in [7]; in [8]; with Aromatase (Homo sapiens)) was “inactive” throughout.

Take `O=C(CO)[C@@H](O)[C@H](O)[C@@H](O)C(=O)O`: the Potency entry in [1], in experiment [2], in experiment [3], in experiment [4], in experiment [5] and in experiment [6] was “inactive” throughout. For the same compound, the Potency entry (in [7]; in experiment [8]; in [9]; with Aromatase (Homo sapiens)) was “inactive” throughout.

Turning to `CC(O)[C@H]1CC[C@H]2[C@@H]3CC[C@@H]4C[C@@H](O)CC[C@]4(C)[C@H]3CC[C@]12C` (some centres undefined), the Potency entry in experiment [1], in experiment [2], in experiment [3], in experiment [4], in experiment [5] and in experiment [8] was “inactive” throughout. Also, the Potency entry (in experiment [9]; with Aromatase (Homo sapiens)) was “inactive” in each case. In addition, the values for the Potency in [6] and in [7] were 3.38 µM [inconclusive] (active) and 9.44 µM (active), respectively.

As for `[O]=[Bi][O]C(=O)[O][Bi]=[O]`, the Potency entry in [1], in experiment [2], in experiment [3], in experiment [4], in experiment [5] and in [6] was “inactive” each time. Also, the Potency entry (in experiment [7]; in experiment [8]; in [9]; with Aromatase (Homo sapiens)) was “inactive” in each case.

With `OC[C@H]1O[C@@H](O[C@H]2[C@H](O)[C@@H](O)[C@H](O)O[C@@H]2CO)[C@H](O)[C@@H](O)[C@@H]1O`, the Potency entry in [1], in experiment [2], in experiment [3], in experiment [4], in [5] and in experiment [6] was “inactive” each time. The Potency entry (in experiment [7]; in experiment [8]; in experiment [9]; with Aromatase (Homo sapiens)) was “inactive” in each case.
